# According to PubChem BioAssay (NCI):
# Compounds without any hit were thinned out: in the full panel of roughly 83,000, 20% have a hit.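 48-hour exposure, single concentration, 96-well plates; percent growth endpoint where 0 means no net growth. Active: below 10.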 Values without a mark were called inactive. The source made the active and inactive calls.
# Assays:
# Assay in all cases: NCI-60 one-dose screen, 48 h (100 = growth as untreated, 0 = no growth, -100 = all killed)
# Settings in all cases: 10 µM
# [1] = system: NCI-H23 lung
# [2] = system: NCI-H226 lung
# [3] = system: NCI-H322M lung
# [4] = system: HOP-62 NSCLC
# [5] = system: NCI-H460 lung
# [6] = system: HOP-92 NSCLC
# [7] = system: NCI-H522 lung
# [8] = system: A549/ATCC NSCLC
# [9] = system: 786-0 renal
# [10] = system: COLO 205 colon
Structure (SMILES),growth [1],growth [2],growth [3],growth [4],growth [5],growth [6],growth [7],growth [8],growth [9],growth [10]
C=C1CC/C=C(\C)C(=O)C[C@@H]2[C@@H]1CC2(C)C,107%,107%,119%,119%,107%,88.4%,85.3%,109%,104%,110%
O=C(CN1CCNCC1)N1CCOCC1,93.3%,116%,106%,103%,117%,103%,111%,95.4%,101%,110%
Cc1nc2c(ccc3ccccc32)s1,98%,109%,116%,103%,115%,93.7%,103%,98.6%,101%,110%
c1ccc(/C(=N\N=C(/c2ccccc2)c2cccs2)c2cccs2)cc1,97.3%,89.3%,83.1%,102%,105%,92%,83.1%,105%,84.8%,99.3%
CCOC(=O)C(=O)C=P(c1ccccc1)(c1ccccc1)c1ccccc1,99.4%,108%,98.2%,98.1%,103%,96.5%,90.1%,100%,101%,110%
C#C[C@H]1CCCCCC1O (some centres not stated),95.7%,96.5%,104%,105%,106%,87%,94.8%,105%,103%,111%
CC(C)NC(=O)OCc1c(COC(=O)NC(C)C)c(-c2ccc(Cl)c(Cl)c2)n2c1SCC2,38.6%,-43.7% (active),51.4%,28.7%,13.3%,50.8%,32%,55.3%,19%,53.6%
CCOC(=O)c1[nH]c(C)c(C(=O)O)c1C,109%,101%,91.8%,111%,110%,104%,90.4%,76.2%,110%,112%
Oc1ccccc1-c1nnco1,94.9%,93.1%,89.9%,81.5%,104%,97%,91%,98.9%,90.6%,103%
CC1(O)OC(COc2ccc(Cl)cc2)COC1O (configuration not stated),102%,102%,104%,106%,106%,105%,104%,106%,105%,126%
CS(=O)CC1=NC(=N)N=C1CS(C)=O (configuration not stated),100%,102%,101%,100%,106%,103%,99.9%,97.5%,102%,117%
CC(C)=C(NC(=O)c1ccccc1)C(=O)O,107%,103%,104%,115%,111%,84.5%,92.3%,105%,112%,112%
CC(=O)Cc1cc(-c2cc(CC(C)=O)[nH]n2)n[nH]1,102%,99.3%,96.2%,95.1%,105%,104%,95.8%,102%,103%,110%
N#Cc1c(N)sc(=S)c2c1CCCC2,101%,104%,123%,104%,115%,103%,102%,105%,104%,111%
CCS(=O)(=O)CCCl,101%,114%,97.1%,105%,109%,92.3%,90%,97.4%,105%,126%
[O-][N+](=Nc1cccc(Cl)c1)c1cccc(Cl)c1,94.5%,114%,95.9%,107%,99%,94.1%,148%,95.1%,109%,116%

Structure (SMILES),growth [1],growth [2],growth [3],growth [4],growth [5],growth [6],growth [7],growth [8],growth [9],growth [10]
Cc1cc(NC(=O)CSCC(=O)O)no1,102%,110%,96.7%,96.3%,110%,107%,101%,97.2%,103%,110%
CCN1C(=O)/C(=C/C=C/N(C)c2ccccc2)SC1=S,92.9%,66.4%,94.6%,36.2%,94.7%,103%,60.9%,82.8%,79.8%,104%
CCOC(=O)/C(=C/c1ccc(OC)cc1)N(CC)CC,96.3%,97%,105%,103%,103%,81.4%,94.1%,101%,103%,115%
CC(=O)OCC1CCCO1 (configuration not stated),106%,100%,98.7%,95.1%,91.5%,97.4%,91%,,93.5%,102%
S=C1NCc2cncnc2N1,109%,101%,114%,93.5%,106%,95.6%,,98.2%,106%,111%
CC(=O)OCCC(C)CCC=C(C)C (configuration not stated),105%,105%,114%,108%,104%,98.8%,92.7%,101%,108%,114%
CCOC(=O)C(C#N)Cc1ccccc1 (configuration not stated),105%,112%,116%,116%,117%,101%,111%,109%,109%,123%
COc1cccc(Sc2ccc([N+](=O)[O-])c3no[n+]([O-])c23)c1,68.8%,85.3%,88.7%,103%,95.7%,3.91% (active),-19.9% (active),84%,,-42.2% (active)
CC(=O)c1ccc(C)c(N)c1,81.5%,95.8%,121%,99.6%,111%,92.9%,,92.8%,103%,110%
CN(C)Cc1cc(C(C)(C)CC(C)(C)C)ccc1O,91%,91.2%,100%,91.6%,100%,77.1%,68.4%,111%,92.9%,97.1%
CN(C)c1ccc(C(c2ccc(O)cc2)c2ccc(N(C)C)cc2)cc1,104%,92.9%,98.4%,99.7%,98.6%,90.9%,81.1%,,105%,101%
CCCCCCCCCCCCCCCCC1CC(=O)OC1=O (configuration not stated),107%,103%,114%,95.2%,118%,125%,98.6%,98.5%,,111%
O=C(NCc1ccco1)Nc1c(Cl)cc(Cl)cc1Cl,104%,99.6%,106%,97.3%,103%,79.6%,,102%,97.2%,107%
NC(=O)c1ccc(N=C(N)N=C(N)N)cc1,102%,84.1%,90.6%,87.2%,104%,83.2%,103%,,96.4%,115%
CCOC(=O)c1cc(/C=C/c2cccc(Cl)c2)on1,81.1%,95.1%,96.1%,99.9%,99.3%,88.8%,74.6%,104%,97.7%,119%
